PKM2 activator: increases activity of human pyruvate kinase M2 | P14618 | purified PKM2, Kinase-Glo ATP luminescence, activation; response scale: 0% is enzyme alone, no compound | Potency, µM (top dose mostly 57.5 µM), for inactives: top-dose activation, hits mostly activators | hit rate 0.34% among 260,000; also: % is scaled to controls: 0 for no effect and ±100 for the full control effect; nearly all actives have a fitted effect of over 55% in size
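hPK-M2, >95% pure; 0.1 mM ADP / 0.5 mM PEP final; imidazole pH7.2 buffer w/ 7 mM MgCl2, 50 mM KCl; 1 h RT; Kinase-Glo lum. Intermediate enzyme activity for dual inhibitor/activator qHTS.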
Rango-impB inh: prevents formation of the Rango-importin beta complex; Rango CFP/YFP FRET sensor + importin beta, 45 min; hit rate 0.031% among 340,000; AID 540263; Potency, µM (top dose mostly 92.2 µM), for the others: at the highest dose inhibition of complex formation; Q14974; calls by dose curve;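 also: 0% = DMSO wells and 100% = buffer wells lacking importin beta; nearly all actives have a fitted effect of over 15% in size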
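FRET biosensor Rango (snurportin 1 IBB between N-terminal EYFP and C-terminal Cerulean), 50 nM in PBS/1 mM DTT/0.02% Tween-20/0.1% BSA, preincubated 5 min RT with compound; 0.125 microM importin beta added, 45 min RT, CFP/YFP FRET ratio read.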
ELG1 DNA repair: blocks ELG1-dependent DNA repair in HEK293T cells. Potency, µM (titrated, usually from 46.1 µM), without a hit: at the top dose activity change, negative = inhibition, actives largely listed as inhibitors. hit rate 2.3% among 330,000. HEK293T ELG1-luciferase reporter, luminescence, 16 h; DNA damage induced by 5-fluorouridine; also: % is scaled to controls: 0 for no effect and ±100 for the full control effect; nearly all actives have a fitted effect of over 55% in size
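Step one: seed 2,000 cells per well. Step two: pin-transfer compound or DMSO alongside 5-fluorouridine. Step three: incubate 16 hr, 37 °C, 5% CO2. Step four: add ONE-Glo, wait 30 min, read luminescence.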
Rango dissoc inh: prevents RanGTP from dissociating the Rango-importin beta complex. Potency, µM (highest dose often 46.1 µM), without a hit: at the top dose activity change, negative = inhibition. O95149+P62826. Biochemical FRET Rango-importin beta, RanGTP-induced dissociation. hit rate 0.071% among 340,000; calls by dose curve; also: % of control where 0% means no effect; nearly all actives have a fitted effect of over 45% in size
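Recombinant Rango FRET biosensor (EYFP–snurportin 1 IBB–cerulean CFP10) at 0.1 uM premixed with 0.25 uM importin beta in PBS, 1 mM DTT, 0.02% Tween-20, 0.1% BSA. Compound added 5 min; RanGTP-RCC1 (0.6 uM Ran, 2 mM GTP, 0.2 uM RCC1) then triggers release, read at 45 min.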
Tb PGK inh: inhibitors of T. brucei phosphoglycerate kinase; PGK/GAPDH coupled, Kinase-Glo luminescence, 60 min; Potency, µM (doses to about 57.5 µM), without a hit: at the highest dose activity change, negative = inhibition, actives largely listed as inhibitors; hit rate 0.043% among 380,000; P07378; also: % is scaled to controls: 0 for no effect and ±100 for the full control effect; nearly all actives have a fitted effect of over 60% in size
Target sequence (P07378 whole entry, looked up): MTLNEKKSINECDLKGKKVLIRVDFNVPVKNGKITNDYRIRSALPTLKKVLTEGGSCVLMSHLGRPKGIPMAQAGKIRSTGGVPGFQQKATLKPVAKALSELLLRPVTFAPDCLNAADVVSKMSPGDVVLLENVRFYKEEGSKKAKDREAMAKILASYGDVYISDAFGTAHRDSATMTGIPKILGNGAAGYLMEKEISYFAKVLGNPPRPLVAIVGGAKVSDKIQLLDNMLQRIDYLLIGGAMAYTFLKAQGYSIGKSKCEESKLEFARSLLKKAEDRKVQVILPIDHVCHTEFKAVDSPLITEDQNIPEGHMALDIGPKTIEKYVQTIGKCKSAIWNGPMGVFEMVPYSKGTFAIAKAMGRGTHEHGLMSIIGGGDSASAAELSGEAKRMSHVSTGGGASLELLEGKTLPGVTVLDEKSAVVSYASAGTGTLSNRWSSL
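Luminescent ATP detection (Kinase-Glo Plus) follows a 60-minute room-temperature incubation, with wells lacking PGK as controls. Buffer: 100 mM TEA (pH 7.6), 5 mM MgCl2, 0.01% Tween-20. Coupling enzyme GAPDH (100 nM final) supplies unstable 1,3-BPG in-well.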
Tb PFK block: T. brucei PFK enzyme inhibition. AID 485367. O15648. hit rate 0.17% among 330,000. Potency, µM (titrated, usually from 57.5 µM), for the others: at the top dose activity, negative = inhibition, usual class: inhibitors. T. brucei PFK, ADP-Glo luminescence;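 also: 0% = uninhibited 1x PFK enzyme wells and -100% = no-enzyme wells; nearly all actives have a fitted effect of over 60% in size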
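ADP-Glo luminescence quantified ADP after 45 min at room temperature, with 1.25 nM T. brucei PFK, 0.1 mM ATP and 0.5 mM fructose-6-phosphate in pH 8.0 TEA buffer. qHTS titrations up to 57 µM; curves classified by quality.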
* hit, by the source's call; i = inactive; ? = inconclusive; nt = no result shown; [ ] = another dose, or the depositor's remark. Rows were chosen to be rich in hits. Some 2.4% of all compounds tested hit in one or more screens of this group. Unless noted, calls follow the shape of the dose curve; as a rule, active = well fitted curve in the direction sought with a large enough effect; inconclusive = small, poorly fitted or top-dose-only effect, or another doubt; inactive = no such curve, though single readings can be large; an effect the other way counts as inactive or inconclusive. Potency is read from the fitted curve at half-maximal effect.

SMILES	PKM2 activator	Rango-impB inh	ELG1 DNA repair	Rango dissoc inh	Tb PGK inh	Tb PFK block
Cc1ccc(-c2nc(-c3cc4cccc(OCc5cccc(F)c5)c4oc3=O)no2)cc1	nt	nt	nt	nt	-1%	nt
Cc1ccc(CN2CCN(CC(=O)N=Nc3c(O)[nH]c4ccccc34)CC2)cc1	-13%	0%	8.2µM*	-4%	0%	-1%
Cc1ccccc1-n1nc(C)c2cc(C(=O)N3CCN(S(=O)(=O)c4ccc(Cl)cc4)CC3)sc21	-1%	-1%	?	30%	-9%	-2%
COc1ccccc1Nc1nc(NCCC(C)C)nc(N)c1[N+](=O)[O-]	4%	-4%	21µM*	-4%	0%	16%
O=C(N/N=C/c1cc(Cl)cc([N+](=O)[O-])c1O)NC12CC3CC(CC(C3)C1)C2	2%	1%	-28%	-8%	11µM*	-3%
CCOCCN1CCN(c2c(C)c(C)nc3cc(-c4cc(OC)cc(OC)c4)nn23)CC1	1%	1%	16µM*	0%	-1%	-3%
COc1ccc(/C=N/NC(=O)c2cc(-c3ccc4c(c3)OCO4)n[nH]2)cc1OC	-14%	-1%	15µM*	-1%	i	-3%
O=C(COc1ccccc1)N1CCN(S(=O)(=O)c2ccc(Cl)cc2)CC1	?	0%	-11%	3%	1%	0%
N=C1/C(=C\c2ccc(-c3cc(Cl)cc(Cl)c3)o2)C(=O)N=C2SC=C(c3ccccc3)N12	-1%	-1%	1%	5%	1%	11%
N#C/C(=N\Nc1ccc(S(=O)(=O)N2CCc3ccccc32)cc1)C(N)=S	19%	4%	6.5µM*	-12%	2%	-1%
CC(C)C(=O)N1CCN(c2ccc(NC(=O)c3ccco3)cc2Cl)CC1	nt	4%	?	-18%	-6%	-4%
COc1ccc(-c2nnn(CC(=O)N3CCN(c4ccccc4OC)CC3)n2)cc1OC	7%	-1%	?	-4%	-4%	-7%
CCc1ccc2c(c1)c1nnc(NN)nc1n2CC	-11%	-1%	16µM*	11%	i	-6%
O=C(CSc1ccc2ccccc2n1)N/N=C/c1ccc(O)cc1	2%	-2%	-9%	16%	-12%	-7%
CCC(O)(CC)C(=O)N/N=C/c1cc(Br)cc(Br)c1O	1%	?	23µM*	?	i	-4%
COc1ccc(NC(=O)c2cc(-c3ccccc3O)no2)cc1	nt	nt	nt	nt	-7%	nt
COc1cc(C(=O)NC(=S)N(CCc2ccccc2)CCc2ccccc2)cc(OC)c1OC	-6%	0%	18µM*	-6%	i	0%
CN(Cc1ccccc1)C(=O)c1cccc(NC(=O)C2CCCN(C(=O)OC(C)(C)C)C2)c1 (stereo not drawn)	nt	4%	26µM*	-22%	2%	1%
COc1cc2nc(/C=C/c3cc(OC)c(OC)c(OC)c3)sc2cc1SC	1%	?	12µM*	?	-6%	-3%
Cc1c(C(=O)N(C)C)sc2c1c(=O)n(-c1ccc(Cl)c(Cl)c1)c(=O)n2CC(=O)N1CCCCC1C (stereo not drawn)	nt	nt	nt	nt	i	nt
Cc1cc(S(=O)(=O)C(CNC(=O)COc2ccccc2)c2cccs2)ccc1F (stereo not drawn)	nt	nt	nt	nt	-1%	nt
Cc1cc(OC(=O)c2cc(-c3ccc4c(c3)OCCO4)on2)ccc1Cl	nt	nt	nt	nt	-4%	nt
Cc1nn(-c2ccccc2)c(OC(=O)c2ccccc2)c1S(=O)(=O)c1ccccc1	nt	nt	nt	nt	-2%	nt
Cc1cccc(NC(=O)c2cc3ccccc3oc2=O)c1	-4%	?	?	12µM*	-5%	-4%
Cc1ccc(OCCC(=O)N(CCC(C)C)c2c(N)n(Cc3ccccc3)c(=O)[nH]c2=O)cc1	nt	-2%	1%	-15%	-9%	4%
Cc1ccc(C(=O)C[n+]2ccc(Cc3ccccc3)cc2)cc1	3%	?	7.3µM*	?	-7%	2%

High-throughput results (PubChem BioAssay)
